ChEMBL document CHEMBL1961873, “Compounds: GSK PKIS; Assays: Nanosyn kinase panel” (2012)

Tests used:
[1] = biological target: Serine/threonine-protein kinase PAK 6 (Homo sapiens) (UniProt Q9NQU5); details: at 1 µM;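 further: values are mean percent inhibition of PAK6 kinase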
[2] = tested on: Tyrosine-protein kinase ABL1 (Homo sapiens), P00519 [E255K]; details: at 0.1 µM
[3] = tested on: Tyrosine-protein kinase ABL1 (Homo sapiens), P00519 [E255K]; details: at 1 µM
[4] = tested on: Tyrosine-protein kinase ABL1 (Homo sapiens), P00519 [H396P]; details: at 0.1 µM
[5] = tested on: Tyrosine-protein kinase ABL1 (Homo sapiens), P00519 [H396P]; details: at 1 µM
[6] = tested on: Tyrosine-protein kinase ABL1 (Homo sapiens), P00519 [M351T]; details: at 0.1 µM
[7] = tested on: Tyrosine-protein kinase ABL1 (Homo sapiens), P00519 [M351T]; details: at 1 µM
[8] = tested on: Tyrosine-protein kinase ABL1 (Homo sapiens), P00519 [Q252H]; details: at 0.1 µM
[9] = tested on: Tyrosine-protein kinase ABL1 (Homo sapiens), P00519 [Q252H]; details: at 1 µM
[10] = tested on: Tyrosine-protein kinase ABL1 (Homo sapiens), P00519 [T315I]; details: at 0.1 µM
[11] = tested on: Tyrosine-protein kinase ABL1 (Homo sapiens), P00519 [T315I]; details: at 1 µM
[12] = tested on: Tyrosine-protein kinase ABL1 (Homo sapiens), P00519 [Y253F]; details: at 0.1 µM
[13] = tested on: Tyrosine-protein kinase ABL1 (Homo sapiens), P00519 [Y253F]; details: at 1 µM
[14] = biological target: Tyrosine-protein kinase ABL1 (Homo sapiens) (UniProt P00519); details: at 0.1 µM
[15] = biological target: Tyrosine-protein kinase ABL1 (Homo sapiens) (UniProt P00519); details: at 1 µM
[16] = biological target: ALK tyrosine kinase receptor (Homo sapiens) (UniProt Q9UM73); details: at 0.1 µM
[17] = biological target: ALK tyrosine kinase receptor (Homo sapiens) (UniProt Q9UM73); details: at 1 µM
[18] = biological target: Tyrosine-protein kinase ABL2 (Homo sapiens) (UniProt P42684); details: at 0.1 µM
[19] = biological target: Tyrosine-protein kinase ABL2 (Homo sapiens) (UniProt P42684); details: at 1 µM
[20] = biological target: Tyrosine-protein kinase receptor UFO (Homo sapiens) (UniProt P30530); details: at 0.1 µM;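 further: values are mean percent inhibition of AXL from the GSK PKIS screen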
Sequence of Tyrosine-protein kinase receptor UFO (Homo sapiens) (P30530 whole entry): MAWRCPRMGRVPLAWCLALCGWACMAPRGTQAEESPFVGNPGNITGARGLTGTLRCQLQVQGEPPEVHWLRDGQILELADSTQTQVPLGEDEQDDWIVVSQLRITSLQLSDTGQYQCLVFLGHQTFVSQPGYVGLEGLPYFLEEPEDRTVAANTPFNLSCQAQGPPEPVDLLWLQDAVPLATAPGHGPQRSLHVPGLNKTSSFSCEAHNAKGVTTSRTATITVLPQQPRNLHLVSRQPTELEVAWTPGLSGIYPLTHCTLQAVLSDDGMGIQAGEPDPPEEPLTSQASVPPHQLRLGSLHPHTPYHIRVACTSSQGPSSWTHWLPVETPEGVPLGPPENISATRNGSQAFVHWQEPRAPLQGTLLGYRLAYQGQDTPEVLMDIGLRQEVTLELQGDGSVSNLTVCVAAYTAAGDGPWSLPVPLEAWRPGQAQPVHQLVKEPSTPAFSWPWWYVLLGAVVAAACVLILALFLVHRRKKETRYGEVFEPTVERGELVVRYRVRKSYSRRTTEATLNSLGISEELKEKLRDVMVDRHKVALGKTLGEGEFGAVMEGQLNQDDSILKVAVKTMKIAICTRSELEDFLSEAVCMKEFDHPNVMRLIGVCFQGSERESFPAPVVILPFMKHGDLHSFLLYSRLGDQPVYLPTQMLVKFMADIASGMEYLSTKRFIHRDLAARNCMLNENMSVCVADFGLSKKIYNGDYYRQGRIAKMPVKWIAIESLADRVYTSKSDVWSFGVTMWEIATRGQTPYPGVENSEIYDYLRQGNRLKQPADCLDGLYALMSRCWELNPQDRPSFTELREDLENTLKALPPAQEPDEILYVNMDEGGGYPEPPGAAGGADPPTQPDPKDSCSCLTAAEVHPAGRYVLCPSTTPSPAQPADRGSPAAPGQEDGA

Sequence of ALK tyrosine kinase receptor (Homo sapiens) (Q9UM73 19-1620 limits assumed): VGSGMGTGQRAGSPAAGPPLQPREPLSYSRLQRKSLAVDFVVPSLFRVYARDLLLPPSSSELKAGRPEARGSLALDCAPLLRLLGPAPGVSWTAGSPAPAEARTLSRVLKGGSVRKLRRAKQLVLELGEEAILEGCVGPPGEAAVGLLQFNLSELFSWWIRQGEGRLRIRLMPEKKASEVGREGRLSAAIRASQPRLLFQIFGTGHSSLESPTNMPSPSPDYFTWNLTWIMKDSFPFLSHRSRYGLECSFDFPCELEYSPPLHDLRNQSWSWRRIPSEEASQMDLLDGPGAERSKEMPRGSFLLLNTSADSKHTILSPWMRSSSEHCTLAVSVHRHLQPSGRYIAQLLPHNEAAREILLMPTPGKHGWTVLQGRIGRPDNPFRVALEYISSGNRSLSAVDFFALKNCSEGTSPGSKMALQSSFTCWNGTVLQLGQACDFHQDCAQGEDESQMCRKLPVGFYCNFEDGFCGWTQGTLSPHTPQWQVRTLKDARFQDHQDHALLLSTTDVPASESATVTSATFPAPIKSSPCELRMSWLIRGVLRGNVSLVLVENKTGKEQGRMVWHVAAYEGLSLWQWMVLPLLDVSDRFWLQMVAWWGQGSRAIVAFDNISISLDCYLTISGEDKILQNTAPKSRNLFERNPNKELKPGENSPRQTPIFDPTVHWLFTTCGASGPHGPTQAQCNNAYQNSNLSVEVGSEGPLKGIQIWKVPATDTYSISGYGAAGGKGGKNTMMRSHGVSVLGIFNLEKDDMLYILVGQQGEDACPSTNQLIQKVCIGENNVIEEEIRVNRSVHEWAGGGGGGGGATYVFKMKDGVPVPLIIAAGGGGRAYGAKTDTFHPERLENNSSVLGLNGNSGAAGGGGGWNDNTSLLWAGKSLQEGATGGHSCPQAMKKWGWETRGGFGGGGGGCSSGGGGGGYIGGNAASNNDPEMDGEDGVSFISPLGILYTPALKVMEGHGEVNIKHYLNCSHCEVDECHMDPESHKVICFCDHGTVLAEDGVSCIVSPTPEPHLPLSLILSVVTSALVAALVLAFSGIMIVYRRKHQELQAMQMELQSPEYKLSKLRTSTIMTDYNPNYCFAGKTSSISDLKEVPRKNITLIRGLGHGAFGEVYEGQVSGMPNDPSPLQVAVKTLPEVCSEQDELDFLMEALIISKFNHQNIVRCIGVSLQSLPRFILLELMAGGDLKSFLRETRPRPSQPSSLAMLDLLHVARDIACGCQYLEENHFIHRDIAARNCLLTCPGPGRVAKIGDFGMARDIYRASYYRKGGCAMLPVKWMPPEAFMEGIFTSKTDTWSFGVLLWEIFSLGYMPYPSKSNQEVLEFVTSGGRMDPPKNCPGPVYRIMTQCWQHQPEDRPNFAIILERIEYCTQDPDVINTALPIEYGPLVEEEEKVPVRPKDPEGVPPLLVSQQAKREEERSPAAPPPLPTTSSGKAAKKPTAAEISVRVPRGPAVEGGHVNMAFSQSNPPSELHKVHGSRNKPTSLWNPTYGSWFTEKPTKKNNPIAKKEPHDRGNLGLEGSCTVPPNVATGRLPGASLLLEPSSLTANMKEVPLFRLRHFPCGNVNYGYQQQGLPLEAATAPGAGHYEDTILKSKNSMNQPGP
Sequence of Tyrosine-protein kinase ABL2 (Homo sapiens) (P42684 whole entry): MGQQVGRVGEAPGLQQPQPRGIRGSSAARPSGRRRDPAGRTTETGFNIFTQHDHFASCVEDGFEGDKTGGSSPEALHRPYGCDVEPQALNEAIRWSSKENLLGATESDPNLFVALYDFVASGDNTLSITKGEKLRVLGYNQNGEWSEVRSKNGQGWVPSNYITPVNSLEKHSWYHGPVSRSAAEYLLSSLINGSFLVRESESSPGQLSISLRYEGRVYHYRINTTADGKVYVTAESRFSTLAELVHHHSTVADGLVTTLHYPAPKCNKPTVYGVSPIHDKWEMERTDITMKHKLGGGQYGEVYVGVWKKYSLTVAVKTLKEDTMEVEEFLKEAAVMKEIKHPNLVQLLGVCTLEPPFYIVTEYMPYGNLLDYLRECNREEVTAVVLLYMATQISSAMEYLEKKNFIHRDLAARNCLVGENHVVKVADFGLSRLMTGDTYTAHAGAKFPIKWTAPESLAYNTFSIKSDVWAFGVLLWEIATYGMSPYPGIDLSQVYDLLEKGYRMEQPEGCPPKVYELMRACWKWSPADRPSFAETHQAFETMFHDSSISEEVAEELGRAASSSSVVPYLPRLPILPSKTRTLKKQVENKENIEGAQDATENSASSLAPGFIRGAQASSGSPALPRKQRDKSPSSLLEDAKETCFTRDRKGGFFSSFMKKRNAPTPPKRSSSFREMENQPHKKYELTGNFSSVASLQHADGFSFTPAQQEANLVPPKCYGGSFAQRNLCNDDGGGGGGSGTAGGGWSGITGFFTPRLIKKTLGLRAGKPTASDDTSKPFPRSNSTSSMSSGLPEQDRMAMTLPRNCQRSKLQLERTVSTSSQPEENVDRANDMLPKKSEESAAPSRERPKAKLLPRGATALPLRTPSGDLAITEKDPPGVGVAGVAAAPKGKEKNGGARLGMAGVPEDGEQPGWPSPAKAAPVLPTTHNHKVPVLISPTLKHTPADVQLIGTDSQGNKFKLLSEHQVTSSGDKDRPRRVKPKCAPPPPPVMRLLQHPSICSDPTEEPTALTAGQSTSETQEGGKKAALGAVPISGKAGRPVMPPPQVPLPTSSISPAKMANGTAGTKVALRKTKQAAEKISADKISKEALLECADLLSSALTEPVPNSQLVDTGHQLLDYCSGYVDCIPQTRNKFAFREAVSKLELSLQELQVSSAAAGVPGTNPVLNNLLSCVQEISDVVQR
Sequence of Serine/threonine-protein kinase PAK 6 (Homo sapiens) (Q9NQU5 whole entry, looked up): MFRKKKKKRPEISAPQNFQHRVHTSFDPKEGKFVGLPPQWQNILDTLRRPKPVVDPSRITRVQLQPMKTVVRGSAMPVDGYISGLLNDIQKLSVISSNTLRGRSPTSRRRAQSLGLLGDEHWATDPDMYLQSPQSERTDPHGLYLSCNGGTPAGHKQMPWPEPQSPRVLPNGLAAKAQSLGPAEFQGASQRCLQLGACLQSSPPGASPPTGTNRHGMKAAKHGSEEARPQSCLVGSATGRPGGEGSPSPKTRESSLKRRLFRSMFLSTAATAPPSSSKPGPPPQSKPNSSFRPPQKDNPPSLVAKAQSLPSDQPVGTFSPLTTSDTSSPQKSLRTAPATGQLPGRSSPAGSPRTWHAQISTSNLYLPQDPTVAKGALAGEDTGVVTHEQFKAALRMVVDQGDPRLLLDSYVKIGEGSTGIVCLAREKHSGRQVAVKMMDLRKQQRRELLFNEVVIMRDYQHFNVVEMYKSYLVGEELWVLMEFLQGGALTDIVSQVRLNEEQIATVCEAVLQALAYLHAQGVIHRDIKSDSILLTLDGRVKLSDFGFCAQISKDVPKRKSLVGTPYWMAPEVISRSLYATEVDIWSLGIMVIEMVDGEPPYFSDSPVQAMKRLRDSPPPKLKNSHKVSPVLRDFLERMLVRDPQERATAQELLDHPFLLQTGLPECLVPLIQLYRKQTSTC

| Compound | inhibition [1] [%] | inhibition [2] [%] | inhibition [3] [%] | inhibition [4] [%] | inhibition [5] [%] | inhibition [6] [%] | inhibition [7] [%] | inhibition [8] [%] | inhibition [9] [%] | inhibition [10] [%] | inhibition [11] [%] | inhibition [12] [%] | inhibition [13] [%] | inhibition [14] [%] | inhibition [15] [%] | inhibition [16] [%] | inhibition [17] [%] | inhibition [18] [%] | inhibition [19] [%] | inhibition [20] [%] |
| --- | --- | --- | --- | --- | --- | --- | --- | --- | --- | --- | --- | --- | --- | --- | --- | --- | --- | --- | --- | --- |
| COc1cc2ncn(-c3cc(O[C@@H](C)c4ccccc4Cl)c(C(N)=O)s3)c2cc1OC | -1.4 | 7.11 | 21.4 | 9.2 | 33.8 | 3.76 | 29.7 | 6.57 | 28.5 | 3.45 | 13.5 | 6.04 | 25.9 | 7.09 | 28.4 | 3.25 | 6.34 | 3.24 | 11.4 | -8.48 |
| CN(C)c1cc2c(Nc3ccc4nc(Cc5ccccc5)[nH]c4c3)ncnc2cn1 | -5.69 | 3 | 2.89 | 6.52 | 4.37 | 2.81 | 3.14 | 6.01 | 5.74 | 5.24 | 4.5 | 4.02 | 6.17 | 5.47 | 9.51 | 4.99 | 4.24 | 4.28 | 7.06 | -8.08 |
| COc1cc2c(cc1Nc1nc(N3CCc4ccccc43)c3cc[nH]c3n1)N(C(=O)CN(C)C)CC2 | -0.54 | 0.52 | 1.73 | 0.54 | -0.96 | 0.88 | -0.63 | 1.56 | 2.24 | 1.05 | -1.44 | 1.21 | 3.71 | 2.76 | 7.27 | 90 | 85.3 | 2.02 | 5.11 | 3.85 |
| NC(=O)c1cccc(Nc2nccc(Nc3cccc4[nH]ncc34)n2)c1 | 0.17 | 76.9 | 95.5 | 82.2 | 96.7 | 77.9 | 95.7 | 73.5 | 95.4 | 3.14 | 25.4 | 84.1 | 98.5 | 70.2 | 84.9 | -0.3 | 15.4 | 69.1 | 88.6 | 4.05 |
| CNC(=O)c1cncc(/C=C/c2c(Cl)cccc2Cl)c1 | -7.96 | 3.46 | 33.3 | 9.69 | 47.2 | 6.02 | 42.2 | 8.15 | 41.9 | -0.11 | 4.22 | 12.5 | 54.5 | 8.37 | 40.5 | 6 | 9.12 | 7.46 | 35.7 | -6.04 |
| [O-][S+]1CCN(Cc2ccc(-c3ccc4ncnc(Nc5ccc(OCc6ccccc6)c(F)c5)c4c3)o2)CC1 | -0.59 | 1.66 | 2.97 | 2.03 | 0.51 | 2.17 | 0.04 | 1.58 | 0.89 | 1.21 | -1.37 | 2.33 | -0.81 | 1.83 | 5.78 | 1.75 | 4.79 | 3.02 | 3.87 | -4.98 |
| O=C1NC(=O)C(c2cccc(Cl)c2)=C1Nc1ccc(O)c(Cl)c1 | -3.45 | 0.46 | -0.55 | 1.43 | 1.01 | -0.1 | 1.15 | -0.15 | 2.63 | 1.14 | -0.11 | -0.8 | 2.65 | 2.51 | 7.89 | 0.73 | 4.45 | 2.29 | 8.28 | 0.38 |
| NCc1ccc(-c2nc(-c3ccc(Cl)c(O)c3)c(-c3ccncc3)[nH]2)cc1 | 0.88 | 7.57 | 43.3 | 9.07 | 48.9 | 11.2 | 43.9 | 7.54 | 38.4 | 3.08 | 24.2 | 12.6 | 54.6 | 6.87 | 53.1 | -0.45 | 2.22 | 9.17 | 55.8 | -4.39 |
| CCn1c(-c2nonc2N)nc2c(C#CC(C)(C)O)nc(CN3CCCC3)cc21 | -0.08 | 0.01 | 0.44 | 0.09 | 0.68 | -0.36 | 2.83 | 0.06 | 3.09 | -0.43 | 0.96 | 0.59 | -0.16 | 0.66 | 3.27 | -0.84 | 0.01 | 2.08 | 5.65 | 1.88 |
| COc1cc2ncn(-c3cc(OCc4ccccc4C(F)(F)F)c(C(N)=O)s3)c2cc1OC | -0.46 | 0.92 | 13.5 | 5.99 | 23 | 3.68 | 19.2 | 5.63 | 21.9 | 3.84 | 14 | 5.48 | 19.4 | 2.17 | 17.9 | 0.14 | 5.04 | 2.15 | 13.2 | -8.08 |
| NS(=O)(=O)c1ccc(N/N=C2\C(=O)Nc3ccc(C(=O)NCCc4c[nH]cn4)cc32)cc1 | 3.67 | 5.1 | 6.98 | 3.97 | 11.2 | 4.18 | 9.6 | 5.47 | 8.73 | 3.68 | 11.6 | 3.56 | 12.1 | 5.35 | 15.3 | 3.67 | 12.9 | 4.29 | 9.57 | -2.52 |
| NS(=O)(=O)c1cccc(-c2ccc3c(NC(=O)C4CC4)n[nH]c3c2)c1 | -8.66 | 1.26 | 7.94 | 3.4 | 21.7 | 7.02 | 20.2 | 2.5 | 9.03 | 3.32 | 25.3 | 2.68 | 27 | -0.29 | 20.5 | -1.84 | -1.06 | -1.16 | 1.08 | 1.32 |
| COc1cc2ncn(-c3cc(O[C@H](C)c4ccccc4Cl)c(C(N)=O)s3)c2cc1OC | 11.9 | 3.23 | 28.1 | 10.7 | 49.4 | 9.46 | 48.3 | 9.97 | 43.2 | 11.2 | 57.9 | 11.5 | 47.1 | 7.25 | 47.2 | 4.18 | 19 | 4.99 | 37.2 | -0.27 |
| CC(=O)Nc1cccc(C#Cc2cncnc2Nc2ccc(OCc3cccc(F)c3)c(Cl)c2)n1 | 0.8 | -0.61 | -0.48 | 0.09 | 1.6 | 1.08 | 3.88 | 0.29 | 3.02 | 0.4 | 2.23 | 2.32 | 1.84 | 1.24 | 4.88 | -2.16 | -2.6 | 0.55 | 3.74 | 7.46 |
| Nc1ncnc2occ(-c3ccc(NC(=O)Nc4cccc(C(F)(F)F)c4)cc3)c12 | -2.37 | 5.41 | 38.8 | 25.3 | 76.8 | 54.5 | 85.1 | 54.2 | 81.6 | 48.3 | 89.2 | 12.3 | 48.2 | 16.1 | 55.8 | 6.2 | 21.8 | 33.6 | 64.7 | – |
| COc1cc(C)c(NC(=O)CN(C)C)cc1Nc1nc(Nc2cccc(F)c2C(N)=O)c2cc[nH]c2n1 | -2.96 | 1.11 | 0.03 | 2.73 | -1.28 | 1.99 | -1.18 | 2.21 | -0.29 | 1.45 | 0.49 | 3.3 | -0.09 | 1.95 | 4.55 | 97.8 | 88.9 | 1.11 | -0.02 | 17.6 |
| Fc1cccc(COc2ccc(Nc3ncnc4sc(-c5cccs5)cc34)cc2Cl)c1 | -8.25 | 0.56 | 1.97 | 1.28 | 3.54 | 1.53 | 2.68 | 0.76 | 2.11 | 1.08 | 0.93 | 1.7 | 3.31 | 1.23 | 6.44 | 0.25 | 0.57 | 1.27 | 5.37 | -4.04 |
| CC(C)=Cc1cccc2c1/C(=N/Nc1ccc(S(N)(=O)=O)cc1)C(=O)N2 | -0.47 | 1.22 | 9.2 | 2.39 | 13.8 | 2.77 | 26.6 | 3 | 18.2 | 0.99 | 18.2 | 4.12 | 21.9 | 2.44 | 12.7 | 2.57 | 10.4 | 3.09 | 14 | 1.02 |
| CCN1CCC(CC(=O)Nc2n[nH]c3nc(-c4cccs4)c(Br)cc23)CC1 | -1.76 | -1.62 | 2.21 | -0.27 | 8.03 | -0.05 | 4.95 | 0.92 | 11.6 | 3.23 | 22.7 | -0.82 | 5.45 | 2.56 | 7.83 | -2.08 | -1.3 | -0.08 | 2.5 | 1.67 |
| N#Cc1c(NC(=O)c2cccc3ccccc23)sc2c1CCCC2 | 1.52 | 4.44 | 5.5 | 4.91 | 2.88 | 3.89 | 3.56 | 5.46 | 3.18 | 2.03 | 3.27 | 5.89 | 5.73 | 2.91 | 9.14 | 2.92 | 2.25 | 3.88 | 9.55 | -4.77 |
| CCn1c(-c2nonc2N)nc2c(C#CC(C)(C)O)nc(OC[C@@H](N)c3ccccc3)cc21 | 91.4 | -1.82 | 1.65 | 0.8 | -0.27 | 1.41 | 0.68 | 0.61 | -0.28 | 0.08 | 3.35 | 0.12 | 2.98 | 7.72 | 10.1 | -0.2 | 10.2 | 5.61 | 1.83 | 2.41 |
| COC(=O)Nc1nc2cc(Oc3cccc(NC(=O)Nc4cc(C(F)(F)F)ccc4F)c3)ccc2[nH]1 | -6.76 | 0.37 | 7.39 | 9.03 | 41.7 | 34.8 | 69.3 | 32.1 | 68.6 | 2.28 | 12.6 | 5.16 | 19.8 | 0.82 | 24.6 | -1 | 0.13 | 4.08 | 41.3 | -0.41 |
| COc1cc(C=NNc2ncnc3c2cnn3-c2ccccc2)ccc1O | 2.62 | 24.9 | 77.9 | 40.3 | 84.9 | 40.1 | 88.5 | 50.5 | 88.7 | 32 | 82.1 | 43.3 | 86.6 | 23.4 | 73.7 | 2.44 | 6.69 | 11.6 | 71.5 | -1.48 |
| COc1ccc(-c2coc3ncnc(N)c23)cc1 | -1.23 | 3.51 | 9.75 | 5.34 | 11.3 | 3.43 | 8.4 | 5.31 | 9.48 | 1.41 | 2.72 | 4.98 | 10.8 | 3.7 | 12 | 4.4 | 3.97 | 3.42 | 8.31 | -5.99 |
| Cc1nnc(-c2ccc(C)c(-c3ccc(C(=O)Nc4cccc(C#N)c4)cc3)c2)o1 | -7.37 | 2 | 4.21 | -0.02 | 3.51 | -0.06 | 2.91 | 3.04 | 4.21 | 1.53 | 2.58 | 1.18 | 3.76 | 3.64 | 5.81 | 3.61 | 2.36 | 4.17 | 6.56 | -4.6 |
| CS(=O)(=O)Nc1ccc(N/C=C2\C(=O)Nc3ccccc32)cc1 | -8.06 | -0.28 | 3.16 | -0.26 | 10.9 | 1.98 | 16.4 | 1.09 | 11 | 0.68 | 18.3 | -0.43 | 12 | -0.3 | 11 | -2.22 | 5.88 | 0.2 | 8.69 | 2.95 |
